Each structure is given as a SMILES string. Activity calls are given as the source filed them. Calls follow the shape of the dose curve; as a rule, active = well fitted curve in the direction sought with a large enough effect in the repeat runs; inconclusive = weak or mixed curves; inactive = flat fitted curve, though single readings scatter.

The test is described as follows: qHTS assay to test for compound auto fluorescence at 535 nm (green) in HepG2 cell free culture (AID 720686). To be noted: Cell-free medium, green autofluorescence 485/535 nm; series mostly up to 91.3 µM. From the text:
U.S. Tox21 Program National Center for Advancing Translational Sciences [NCATS] NIH Chemical Genomics Center [NCGC] U.S. Environmental Protection Agency [EPA] National Institutes of Environmental Health Sciences [NIEHS] National Toxicology Program [NTP] U.S. Food and Drug Administration [FDA] Tox21 Assay Overview: Compound auto fluorescence often interferes with screening of the compound library against various biological targets and signaling pathways. Some of these compounds may have fluorophoric properties. Such properties may interfere with the assay outputs resulting in false positives and/or negatives. To decrease such complications and ensure the compound activities are relevant in terms of biological response, the Tox21 10K compound library was screened for auto fluorescence. From the fluorophores used as reporter signals in our screening assays, the auto fluorescence equivalencies of compounds against three fluorophores have been evaluated: Triamterene, Fluorescein and Rose Bengal sodium for blue, green and red fluorescence, respectively. The fluorescence intensities were measured using Excitation/Emission wavelengths at 405/460nm, 485/535nm and 540/590nm for blue, green and red labels, respectively. This assay includes the green fluorescence data.
Tox21 Assay Protocol Summary: 5 uL of culture medium (MEM containing 10% FBS) per well was dispensed into black wall/clear bottom 1536-well plates using a Multidrop Combi Dispenser (ThermoFisher Scientific, Waltham, MA). After 23 nL compound or DMSO vehicle was transferred into assay plate by a pintool work station (Kalypsys, San Diego, CA), fluorescence intensities in the assay plates were measured by an Envision (PerkinElmer, Shelton, CT) plate reader using three labels for measuring blue, green and red fluorescence at […] 460, 535 and 590nm respectively.
In the case of `NC(=O)CF`, the call was inactive.
The entry for `CCC(C)(C)O` is “inactive”; for `CN1CC[C@]23c4c5ccc(O)c4O[C@H]2[C@@H](O)CC[C@H]3[C@H]1C5` it is “inactive”.
As for `CCCCCCCCCCCC[N+](C)(C)CCOc1ccccc1`, the result was inactive.
For `ClCc1ccccc1Cl`, the outcome was inactive.
Consider `OCCCl`, for which the outcome was inactive.
Regarding `CC(C)(C#N)C(C)(C)C#N`, the outcome was inactive.
Regarding `CCCN(CCC)c1c([N+](=O)[O-])cc(C(C)C)cc1[N+](=O)[O-]`, the compound was called inactive.
On to `C[N+](C)(C)CCOC(=O)C(O)(c1ccccc1)c1ccccc1`, for which the result was inactive.
In the case of `c1ccc2sc(SNC3CCCCC3)nc2c1`, the call was inactive.
For `COP(=O)(OC)OC(Br)C(Cl)(Cl)Br` (stereo not given), the call was inactive.
Consider `CCCCC1C(=O)NC(=O)N(C2CCCCC2)C1=O` (stereo not given), for which the call was inactive.
Regarding `O=[N+]([O-])O[C@H]1CO[C@H]2[C@@H]1OC[C@H]2O[N+](=O)[O-]`, the call was inactive.
Take `Nc1cc(Cl)cc(C(=O)O)c1Cl`: the result was inactive.
The value for `C=CCSSCC=C` was “inactive”; that for `CC(C)OC(=O)Cc1ccccc1` was “inactive”; that for `CCCCCCCCn1sccc1=O` was “inactive”.
The entry for `CCCCCCCCP(=O)(O)O` is “inactive”; for `OCC1CO1` (stereo not given) it is “inactive”; for `CN(C)C(=O)Nc1cccc(OC(=O)NC(C)(C)C)c1` it is “inactive”.
Consider `CCCC1CCCCN1` (stereo not given), for which the compound was called inactive.
`CCCN(CCOc1c(Cl)cc(Cl)cc1Cl)C(=O)n1ccnc1`: the call was inactive.
In the case of `O=[N+]([O-])/C=C/c1ccccc1`, the compound was called inactive.
Regarding `CC(=O)OC(c1ccccc1)C(Cl)(Cl)Cl` (stereo not given), the result was inactive.
As to `CCC1(CC)C(=O)NC(=O)NC1=O`, the outcome was inactive.
As for `C[N+](C)(C)CC1CO1` (stereo not given), the compound was called inactive.
Regarding `CCOc1cccc(C2(N3CCN(c4ccccc4)CC3)CCC(C)CC2)c1` (stereo not given), the outcome was inactive.
The entry for `FC(F)OC(F)(F)C(F)Cl` (stereo not given) is “inactive”.
For the compound `CON(C)C(=O)Nc1ccc(Cl)cc1`, the compound was classed as inactive.
Regarding `C=CCOC(=O)C(C)(C)OC(=O)c1cc(-n2c(=O)cc(C(F)(F)F)n(C)c2=O)ccc1Cl`, the compound was classed as inactive.
With `CCOC(=O)NC(O)C(Cl)(Cl)Cl` (stereo not given), the result was inactive.
The entry for `CC[N+]1(C)CCCC(OC(=O)C(O)(c2ccccc2)c2ccccc2)C1` (stereo not given) is “inactive”.
Turning to `C#C[C@]1(O)CC[C@H]2[C@@H]3CCC4=CC(=O)CCC4=C3C=C[C@@]21CC`, the compound was classed as inactive.
For the compound `COc1ccc(C(=O)c2c(C)n(CCN3CCOCC3)c3ccccc23)cc1`, the compound was called inactive.
As for `CCOP(=S)(OCC)Oc1ccc(S(C)=O)cc1` (stereo not given), the compound was classed as inactive.
The entry for `NNCCO` is “inactive”; for `CCCCC#N` it is “inactive”.
The entry for `CC(C)(C)NCC(O)c1ccccc1Cl` (stereo not given) is “inactive”; for `C=CC(=O)OCC` it is “inactive”; for `CC(C)C1(C)N=C(c2ncccc2C(=O)O)NC1=O` (stereo not given) it is “inactive”.

(Values after PubChem BioAssay (Tox21).)
